Assay outcomes from PubChem BioAssay.
Hits are enriched below; roughly 1.3% of the tested compounds scored in any of these assays.
PERK inhibitor – human PERK inhibition, primary cell-based screen; Q9NZJ5; AID 1416; CHO PERK-DD fusion, SEAP luminescence translation reporter; actives 0.17% (n = 220,000); inhibition, % at 5.6 µM;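 active = inhibition above the mean inhibition of all tested compounds plus 3 SD, set separately per screening campaign, cut at about 2.9% in these data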;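 note: PERK kinase domain activated by AP20187 dimerizer at 100 nM; 0% = DMSO with dimerizer and 100% = rapamycin at 8.4 µM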
S1P3 antagonist – antagonists of human S1P3 receptor; inhibition, % at 4.98 µM; AID 485; Q99500; actives 0.27% (n = 170,000); CHO S1P3 NFAT-BLA reporter, FRET fluorescence, antagonist mode;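 active = inhibition above the plate cutoff, the mean inhibition of test wells on that plate plus 3 SD, cut at about 28% in these data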;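 note: cells challenged with S1P at its EC80 of 0.8 µM; blue over green emission ratio from cleaved BLA substrate after 4 h stimulation; 0% = S1P-stimulated wells and 100% = unstimulated DMSO-only wells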
Target sequence (Q99500 whole entry, looked up): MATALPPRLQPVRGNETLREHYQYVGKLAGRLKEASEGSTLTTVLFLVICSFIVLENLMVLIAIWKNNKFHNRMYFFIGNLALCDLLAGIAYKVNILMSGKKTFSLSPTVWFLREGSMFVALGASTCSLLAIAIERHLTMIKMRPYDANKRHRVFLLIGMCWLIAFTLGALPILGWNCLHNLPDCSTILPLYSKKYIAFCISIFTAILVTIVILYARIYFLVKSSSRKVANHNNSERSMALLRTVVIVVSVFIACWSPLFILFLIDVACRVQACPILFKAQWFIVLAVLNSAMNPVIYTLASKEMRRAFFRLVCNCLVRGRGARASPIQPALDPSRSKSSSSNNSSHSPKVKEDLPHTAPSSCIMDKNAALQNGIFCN
S1P4 agonist – agonists of human S1P4 receptor; S1P4-expressing cell line, agonist reporter assay; actives 0.35% (n = 220,000); AID 1509; activation, % at 4.98 µM; O95977; in the data active = activation above about 11%;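 note: 0% = DMSO vehicle and 100% = reference agonist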
S1P4 antag – blocks the human S1P4 receptor. S1P4-expressing cells, antagonist mode, reporter read-out. inhibition, % at 4.98 µM. actives 0.26% (n = 220,000). AID 1510; in the data active = inhibition above about 29%;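 note: 0% = wells stimulated with agonist and 100% = vehicle wells without agonist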
Calpain2 inh – inhibitors of pig calpain II | inhibition, % at 16 µM | purified calpain II, fluorogenic peptide substrate, 30 min | actives 0.37% (n = 220,000) | AID 1236;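 active = inhibition above about 50%, limit read from the data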
* hit, by the source's call; . = no result shown.

SMILES	PERK inhibitor	S1P3 antagonist	S1P4 agonist	S1P4 antag	Calpain2 inh
O=C(/C=C/c1ccc([N+](=O)[O-])cc1)NCCSc1ccccc1	1	.	-5	-9	57*
COc1ccc2nccnc2c1[N+](=O)[O-]	0	2	-1	0	-17
O=C1c2oc3ccccc3c(=O)c2C(c2cccc(Br)c2)N1Cc1ccco1 (stereo not drawn)	0	12	-1	-2	29
CCCCC1=NN(C(=O)c2cccnc2)C(O)(C(F)(F)F)C1 (stereo not drawn)	0	-9	0	-7	-12
COc1ccc(C2=NOC(C)(c3nnc(-c4ccc(F)cc4)o3)C2)cc1 (stereo not drawn)	.	.	.	.	-18
CS(=O)(=O)n1nc(-c2ccc(Cl)cc2)nc1N	0	-12	0	3	19
COc1ccc(CN2CCCC(CNC(=O)c3ccc(F)cc3)C2)c(C)c1C (stereo not drawn)	0	-12	0	-12	-1
COc1ccc(N(C(=O)Cn2nnc(-c3ccccc3F)n2)C(C(=O)NCC2CCCO2)c2ccc(Cl)cc2)cc1 (stereo not drawn)	1	-11	0	-3	67*
CCCCC(=O)c1c(O)c2ccccc2oc1=O	2	2	1	4	17
COC(=O)NCC(c1ccco1)N1CCN(c2ccc(OC)cc2)CC1 (stereo not drawn)	1	-14	0	2	-26
COc1ccc(/C=N/OCC(=O)Nc2ccc3c(c2)OCO3)c(OC)c1	0	-7	-1	5	56*
O=C(NNC(=O)c1ccccc1C(=O)O)c1ccc(O)cc1	0	4	-2	5	24
COc1ccc(NC(=O)c2noc(C(C)C)c2[N+](=O)[O-])cc1	2	6	-1	-5	53*
C=CCSc1nc2ccccc2c(=O)[nH]1	3.0*	-44	-3	-4	-2
COc1ccc(N(C(=O)c2ccco2)S(=O)(=O)c2cc(Cl)c(Cl)cc2Cl)cc1	-1	.	-1	-29	54*
CCN1CCc2c(sc(NC(=O)Nc3ccc(Cl)c(Cl)c3)c2C(N)=O)C1	-1	29*	0	-7	-200
CCOC(=O)c1ccc(CC(=O)c2ccc(O)c(O)c2O)o1	1	-5	-1	22	58*
CC(C)(C)OC(=O)NCCCCCNC(=O)c1[nH]cnc1C(=O)N[C@@H](CCCCNC(=O)OC(C)(C)C)C(=O)OC(C)(C)C	0	-14	-1	10	54*
C=CCNC(=O)/C(C#N)=C/c1ccc(OS(=O)(=O)c2ccc(C)cc2)c(OC)c1	1	-3	1	-4	-21
COc1ccc(CNC(=O)CCCn2nc([N+](=O)[O-])cc2C)cc1	0	-5	0	10	60*
CN(C)c1cccc(C(=O)OCC(=O)Nc2ccccc2Cl)c1	0	-6	1	-11	56*
Cc1ccc(OCC(=O)NNC(=O)C(C)Sc2ncnc3sc(C)c(C)c23)cc1 (stereo not drawn)	0	.	-3	-11	91*
CCOC(=O)NC(Nc1ccc(C)cn1)(C(F)(F)F)C(F)(F)F	0	-20	2	-7	-8
CC(NC(=O)COC(=O)/C=C/c1ccco1)c1ccccc1 (stereo not drawn)	1	-6	1	-18	19
COc1ccc(/C=N/NS(=O)(=O)c2ccc(C)cc2)cc1OC(=O)c1ccc(C)cc1	-1	.	-3	-23	-203
SMILES	PERK inhibitor	S1P3 antagonist	S1P4 agonist	S1P4 antag	Calpain2 inh
O=C(CNC(=S)N(Cc1ccccc1)Cc1ccccc1F)NCc1ccccc1	0	5	1	0	54*
COC(=O)c1cc2c(=O)n3ccccc3nc2n(C(C)C)c1=N	1	1	12*	-28	.
COc1cc(/C=C2/S/C(=N/S(=O)(=O)Cc3ccccc3)NC2=O)c([N+](=O)[O-])cc1OC	3.0*	-1	0	-5	-51
COc1ccc(OC)c(NC(=O)CSc2ncccc2C(=O)O)c1	1	19	-2	-1	-1
CC(=O)Nc1ccc(S(=O)(=O)Nc2cccc(-c3csc(C)n3)c2)cc1	0	7	0	1	-1
COc1nc(Nc2nc3ccccc3c(=O)[nH]2)nc2ccc(C)cc12	1	70*	-1	-9	-43
O=C(Sc1cccc2cccnc12)c1ccc(F)cc1	0	9	1	98*	-5
CCN1CCN(c2cc(C)c3cc(NC(=O)c4cccc(OC)c4)ccc3n2)CC1	0	-3	3	9	9
CC1(C)CC2CC(C)(CN2/C=N/c2sc3c(c2C#N)CC(C)(C)NC3(C)C)C1 (stereo not drawn)	-2	-9	0	-3	-19
CNC(=S)NNC(=O)c1ccccc1F	0	2	0	-8	90*
COc1cc(CC(NC(C)=O)C(=O)NC2CCN(c3nc(OC)nc(OC)n3)CC2)cc(OC)c1 (stereo not drawn)	2	-7	1	-7	-10
CN(C)c1ccnc(Oc2ccc(Cl)cc2)c1C#N	-1	.	-2	-6	-17
COc1ccc(OCCNc2cc(N3CCOCC3)ccc2[N+](=O)[O-])cc1	0	.	0	-9	93*
CCOC(=O)C(C)/C(C)=N\Nc1ccc([N+](=O)[O-])cc1[N+](=O)[O-] (stereo not drawn)	0	13	0	-2	52*
O=C(/C=C/c1ccc([N+](=O)[O-])cc1)NCc1cccnc1	1	.	-1	-9	24
CC(=O)c1ccc(NC(=O)c2noc(C(C)C)c2[N+](=O)[O-])cc1	1	4	0	-12	95*
CC(C)=CC1C(C(=O)Nc2ccc(Br)cn2)C1(C)C (stereo not drawn)	0	71*	-1	10	53*
O=C(Nc1ccc(N2CCOCC2)cc1)Nc1ccc2nc(-c3ccco3)c(-c3ccco3)nc2c1	-1	57*	-2	1	-273
CN(C)S(=O)(=O)Oc1cc(Cl)ccc1C(=O)Nc1ccc(F)cc1F	1	3	-1	2	29
COc1cc(CNCCO)cc(Br)c1OCc1ccccc1Cl	0	.	10	14	15
COc1ccccc1-n1nnnc1SCc1cc2c(cc1Br)OCO2	1	-12	0	17	50*
Cc1ccc(CCNC(=O)CN2C(=O)COc3ccccc32)cc1	0	12	-1	-2	-10
COc1ccc(CCNC(=O)Nc2cccc([N+](=O)[O-])c2)cc1	-1	-3	1	-7	24
COCCn1c(N)c(N(Cc2ccccc2)C(=O)c2cc3ccccc3o2)c(=O)[nH]c1=O	1	-17	-1	-7	7
C[C@]12CS(=O)(=O)C[C@H]1SC(=S)N2c1ccccc1	4.7*	7	2	3	-1
O=C(O)c1ccc(-c2nc(-c3ccccc3)c(-c3cccs3)[nH]2)cc1	4.3*	-7	1	-13	-327
COc1ccc(-c2cc(C(=O)OCC(=O)N(C)C3CCS(=O)(=O)C3)c3ccccc3n2)cc1OC (stereo not drawn)	1	-2	0	-20	-8
CCOc1ccc(/C=C(\C#N)C(=O)c2c(C)[nH]c3ccccc23)cc1OC	-1	-16	0	-8	0
CCOC(=O)C(NC(=O)Nc1ccc(Cl)cn1)(Oc1ccc(F)cc1)C(F)(F)F (stereo not drawn)	0	-1	1	-10	23
